Bioassay records from PubChem.
TSHR ag: agonists of human thyroid stimulating hormone receptor; 73,000 compounds, 0.48% hits; Potency, µM (top dose mostly 57.1 µM), without a hit: at the highest dose activation, actives largely listed as activators; HEK293-CNG-TSHR cells (CNG channel as cAMP sensor), membrane potential dye, cAMP; active = well fitted activation curve with a large enough effect in the main read-out, with a control signal flat, not every such curve was filed as active; inconclusive = small, poorly fitted or top-dose-only effect, or a change in a side signal; inactive = no such curve, though single readings can be large or run the other way; % of control where 0% means no effect;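 note: the control signal comes from parental cells without the receptor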
Target sequence (P16473 whole entry, looked up): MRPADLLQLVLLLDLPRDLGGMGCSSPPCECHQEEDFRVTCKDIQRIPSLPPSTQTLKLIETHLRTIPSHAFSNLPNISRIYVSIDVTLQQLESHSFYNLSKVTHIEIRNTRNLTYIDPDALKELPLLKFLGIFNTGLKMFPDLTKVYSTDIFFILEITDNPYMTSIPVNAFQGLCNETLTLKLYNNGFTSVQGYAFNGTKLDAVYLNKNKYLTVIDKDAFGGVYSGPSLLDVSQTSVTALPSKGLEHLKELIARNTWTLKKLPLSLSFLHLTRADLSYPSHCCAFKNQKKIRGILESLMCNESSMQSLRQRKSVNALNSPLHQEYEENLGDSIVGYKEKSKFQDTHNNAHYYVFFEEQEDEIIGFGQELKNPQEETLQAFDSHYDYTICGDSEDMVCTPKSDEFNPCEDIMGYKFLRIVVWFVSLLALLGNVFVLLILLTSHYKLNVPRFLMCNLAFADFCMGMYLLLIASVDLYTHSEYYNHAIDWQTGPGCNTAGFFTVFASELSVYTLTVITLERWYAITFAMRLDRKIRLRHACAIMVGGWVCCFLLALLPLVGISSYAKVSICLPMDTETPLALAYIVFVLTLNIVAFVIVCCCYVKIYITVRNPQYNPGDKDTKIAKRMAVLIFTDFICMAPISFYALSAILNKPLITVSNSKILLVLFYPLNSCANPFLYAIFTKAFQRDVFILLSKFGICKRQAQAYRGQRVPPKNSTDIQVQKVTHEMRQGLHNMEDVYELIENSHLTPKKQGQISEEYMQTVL
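HEK 293 cells stably expressing TSHR and a cAMP-gated CNG channel; parental CNG-only cells as counterscreen. Cells preloaded 60 min with membrane potential dye plus 100 uM RO 20-1724, then compound 30 min; fluorescence read at 590 nm.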
HEK293 cAMP cs: counter-screen for TSHR agonists: cAMP increase in parental HEK293. Potency, µM (highest dose often 57.1 µM), inactives show at the highest dose activation, actives largely listed as activators. 73,000 compounds, 2.5% hits. AID 938. parental HEK293 CNG cAMP sensor, membrane potential fluorescence; note: % of control where 0% means no effect; nearly all actives have a fitted effect of over 55% in size
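Parental HEK 293 cells stably expressing a modified CNG channel (no TSHR) report cAMP rise as membrane depolarization. Membrane potential dye with 100 uM RO 20-1724 was loaded for 60 min at room temperature, then compound added for 30 min; fluorescence read at 590 nm.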
Imprint erasure: inducers of genomic imprint erasure in mouse ES cells. mouse ES Peg3-LacZ reporter, beta-gal luminescence, 40 h. Potency, µM (highest dose often 60.7 µM), for the others: at the top dose activity change, positive = activation, most hits filed as activators. 110,000 compounds, 0.02% hits
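Readout: BetaGlo luminescence (5 min, room temp) for LacZ from the normally silent maternal Peg3 allele in female Peg3LacZ-Neo ES cells. Cells 300/well, 40 h, 37C, 5% CO2. Data normalized per plate to negative controls.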
An asterisk follows results filed as active; ? = inconclusive; . = no result given; [ ] = remark or other dose. This is one part of a sample in which hits are shown more often than they occur. Unless noted, calls come from the whole dose curve; as a rule, active = well fitted activation curve with a large enough effect; inconclusive = small, poorly fitted or top-dose-only effect; inactive = no such curve, though single readings can be large or run the other way. Potency is the fitted concentration of half-maximal effect.

SMILES	TSHR ag	HEK293 cAMP cs	Imprint erasure
CCN1C(=O)C2(Nc3ccccc3-c3nc4ccccc4n32)c2cc(OC)ccc21 (centres undefined)	?	7.9µM*	-19%
CC(=O)N1CCN(c2ccccc2NC(=O)c2cc(Br)ccc2Cl)CC1	?	32µM*	-19%
CN(C)C(=O)[C@]1(C)C[C@H]1[C@H](NC(=O)CNC(=O)[C@@H]1CCCN1C(=O)[C@]1(C)C[C@H]1[C@H](NC(=O)OCc1ccccc1)c1ccccc1)c1ccccc1	17%	22%	-4%
O=C1[C@H]2[C@H]3[C@H](O)[C@H](O)C/C(=N/OC[C@@H](O)COCc4ccco4)[C@@H]3CC[C@@H]2C(=O)N1C[C@@H]1CCCO1	2%[11.4 µM]	-3%[11.4 µM]	.
COC(=O)c1nc2cc(C)ccn2c1F	1%	-2%	-41%
CC(C)(C)C1CCc2c(sc(NC(=O)C3c4ccccc4Oc4ccccc43)c2C(N)=O)C1 (centres undefined)	.	.	-6%[10.9 µM]
Cc1ccc(NS(=O)(=O)c2cc(-c3cnc(C4CC4)o3)ccc2C)cc1Cl	.	.	-7%[10.9 µM]
Cc1ccc(-c2nnc(CSc3nnc(COc4ccccc4)n3-c3ccccc3)o2)cc1	?	25µM*	-7%
Cc1ccc(-n2ncc3c(NCCCn4ccnc4)ncnc32)cc1	.	.	-16%[10.9 µM]
CCOC(=O)CCN1C(=O)[C@H]2[C@H]3[C@H](O)[C@H](O)C/C(=N/OC/C=C(\C)CCC=C(C)C)[C@H]3CC[C@@H]2C1=O	-3%[11.4 µM]	1%[11.4 µM]	.
CCOC(=O)N1CCN(CC(=O)Nc2c(C(=O)OC)[nH]c3ccc(Cl)cc23)CC1	8%	15%	-17%
CN(C)c1ncnc2ccc(-c3ccc4c(c3)OCO4)cc12	?	25µM*	-28%
Cc1cc(C)c(S(=O)(=O)NCc2ccc3c(c2)CCN3C(=O)c2ccccc2)c(C)c1	.	.	-6%[10.9 µM]
Nc1ncnc2c1c(I)cn2C1OC(CO)C(O)C1O (centres undefined)	.	.	-35%
c1ccc(-n2nnc3ccccc32)nc1	9%[11.4 µM]	3%	-16%
COc1ccc(-c2noc(CN(C(=O)c3cc(OC)c(OC)cc3OC)C(C)C)n2)cc1	.	.	11%[10.9 µM]
Cc1ccc(C)c(NC(=O)CSc2nc3c([nH]c4ccccc43)c(=O)n2-c2ccc(F)cc2)c1	.	.	-12%[10.9 µM]
Cc1ccc(C(=O)CSc2nnc(COc3cccc(C)c3)o2)cc1	?	?	-4%
COc1ccc(S(=O)(=O)NCCc2csc(-c3ccc(F)cc3)n2)cc1	.	.	-9%[10.9 µM]
COC(=O)c1cccc(Nc2nc3ccccc3nc2C)c1	?	32µM*	-17%
CCC1=C2CC[C@H]3C(=O)NC(=O)[C@H]3[C@H]2[C@@]2(C)C(=O)N(CC3CC3)C(=O)N2C1=O	.	.	-1%
Cc1cc(C)c(S(=O)(=O)Nc2ccccc2C(F)(F)F)c(C)c1	?	40µM*	-9%
COc1cccc(Cn2c(=O)c(C)nc3cnc(OCc4ccccc4)nc32)c1	?	16µM*	.
C=C1CCC2[C@](C)(CO)C(O)CC[C@]2(C)C1C/C=C1/C(=O)OCC1O (some centres undefined)	.	.	-35%
COc1ccc(S(=O)(=O)N2CCC(C(=O)N3CCc4ccccc4C3)CC2)cc1	?	32µM*	-9%
SMILES	TSHR ag	HEK293 cAMP cs	Imprint erasure
Nc1c(O)cccc1C(=O)C[C@@H](N)C(=O)O	-20%[25.6 µM]	-1%[25.6 µM]	11%[16.8 µM]
Fc1ccccc1Cn1c(-c2ccccc2)nc2ccccc21	.	.	-3%[10.9 µM]
C[C@@H]1O[C@@H](OC[C@@H]2O[C@@H](Oc3c(-c4ccc(O)c(O)c4)oc4cc(O)cc(O)c4c3=O)[C@H](O)[C@H](O)[C@@H]2O)[C@H](O)[C@H](O)[C@@H]1O	-2%	0%	.
CC1CCC2(OC1)OC1CC3C4CCC5CC(O)CCC5(C)C4=CCC3(C)C1C2C (centres undefined)	.	.	-10%
CCc1ccc2[nH]c(=O)c(CN(Cc3ccccc3OC)Cc3nnnn3Cc3ccco3)cc2c1	?	?	-24%
COCCn1c(=O)c(C)nc2cnc(OCc3ccccc3)nc21	?	3.2µM*	.
O=C(COCc1cc(-c2ccc(F)cc2)on1)Nc1cccc(C(F)(F)F)c1	.	.	-6%[10.9 µM]
O=c1c2oc3ccccc3c2n(Cc2ccccc2)c(=O)n1Cc1ccc2c(c1)OCO2	.	.	-13%[10.9 µM]
Clc1ccc(CSc2nnc(-c3ccncc3)o2)c(Cl)c1	?	20µM*	-11%
CCOc1ccc(NC(=O)Cc2coc3ccc(C)cc23)cc1	.	.	19%[10.9 µM]
O=S(=O)(c1cccc2cccnc12)N(CCO)CCO	4%	-2%	0%
COc1ccccc1NC(=O)c1c(NC(=O)c2ccco2)sc2c1CCC2	-1%	5%	-9%
CCCCN(C)C(=O)C1CCC(Cn2c(=O)[nH]c3ccsc3c2=O)CC1 (centres undefined)	.	.	-11%[10.9 µM]
C=CCn1c(C)cc(C(=O)CSc2nc3ccccc3c(=O)[nH]2)c1C	?	25µM*	-22%
CCOC(=O)c1[nH]c(C)c(CN(CCc2ccccc2)S(C)(=O)=O)c1C	32µM*	20%	-21%
Cc1ccc2ccccc2c1COC(=O)c1nonc1N	?	16µM*	3%
Cc1onc(-c2ccccc2Cl)c1C(=O)Nc1ccc(S(=O)(=O)N2CCCC2)cc1	-24%	-3%	-13%
O=C(NC1CC(=O)N(c2ccc(Cl)cc2)C1)c1cc2ccccc2o1 (centres undefined)	.	.	3%[10.9 µM]
COc1ccc(N(CC(=O)Nc2cc(C)on2)S(=O)(=O)c2cc(C)ccc2C)cc1	25µM*	27%	-16%
COc1ccc(C(c2nnnn2Cc2ccccc2)N2CCN(C(=O)c3ccco3)CC2)cc1 (centres undefined)	?	?	-8%
N[C@H](C(=O)O)[C@@H]1C[C@@H]1C(=O)O	2%	-1%	-4%
COC(=O)[C@@]1(Cc2ccc(F)cc2)[C@H]2c3cc(C(=O)N4CCCC4)n(Cc4cc(C)n(C)n4)c3C[C@H]2CN1C(=O)c1ccccc1	?	16µM*	-7%
COc1ccc(C2=C(C)C(=O)N(Cc3ccc(C(=O)NCc4cccc(C)c4)cc3)S2(=O)=O)cc1	.	.	-14%[10.9 µM]
COc1ccccc1CNc1cc(-c2ccccc2C)ncn1	?	16µM*	-12%
Cc1ccc(Cl)cc1NC(=O)c1cc2c(=O)n3cccc(C)c3nc2n1C	.	.	-15%[10.9 µM]
SMILES	TSHR ag	HEK293 cAMP cs	Imprint erasure
O=C(OC1Cc2c(O)cc(O)cc2OC1c1cc(O)c(=O)c2c(O)c(O)cc(C3Oc4cc(O)cc(O)c4CC3OC(=O)c3cc(O)c(O)c(O)c3)c2c1)c1cc(O)c(O)c(O)c1 (centres undefined)	.	.	7%
COc1cccc(-c2nnn(CC(=O)NC3CCCC3)n2)c1OC	-1%	1%	-12%
Cc1c(C(=O)NCc2ccc(F)cc2)oc2ccc(S(=O)(=O)N3CCCCC3)cc12	.	.	-12%[10.9 µM]
CC(=O)C(Sc1ccc2nnc(-c3ccc(C)cc3)n2n1)C(C)=O	6%	7%	4%
CSc1nn(Cc2cccc(Cl)c2)c(N(C(C)=O)C(C)=O)c1S(=O)(=O)c1ccccc1	.	.	13%[10.9 µM]
CCOC(=O)c1cc(C)n(CCc2ccccc2)c1C	?	25µM*	-10%
COC(=O)c1ccc(CN(Cc2ccc(OC)c(OC)c2)S(=O)(=O)c2cc(C(=O)Nc3cccc(C)c3)ccc2F)cc1	.	.	-13%[10.9 µM]
CCc1ccc(NC(=O)Cn2c(=O)n(Cc3ccc4c(c3)OCO4)c(=O)c3oc4ccccc4c32)cc1	.	.	-20%[10.9 µM]
CN(C)c1ccc(N=NS(=O)(=O)O)cc1	?	10µM*	8%
CO[C@H]1COC(=O)C/C=C\[C@H](C)[C@@H](OC)COC(=O)C/C=C\[C@@H]1C	-2%[11.4 µM]	10%[11.4 µM]	.
